Laboratory results published in article PMC11006913.
Substitutions are numbered along the chain they refer to.

Key:
Experiment in all cases: PBM; 200 nM protein, PBS
Conditions in all cases: dsDNA, one strand shown
NKX2-4 [1] = target: T1, NKX2-4 (Homo sapiens, UniProt Q9H2Z4 175-261, P217L)
T1 sequence: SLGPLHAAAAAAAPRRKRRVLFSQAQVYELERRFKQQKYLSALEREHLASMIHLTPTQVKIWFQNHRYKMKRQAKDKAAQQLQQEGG

NKX2-4 [2] = target: T2, NKX2-4 (Homo sapiens, UniProt Q9H2Z4 175-261, T231S)
T2 sequence: T1 sequence with L43P, T57S

NKX2-4 [3] = target: T3, NKX2-4 (Homo sapiens, UniProt Q9H2Z4 175-261)
T3 sequence: T1 sequence with L43P

NKX2-4 [4] = target: T4, NKX2-4 (Homo sapiens, UniProt Q9H2Z4 175-261, R246Q)
T4 sequence: T1 sequence with L43P, R72Q

MSX2 [5] = target: MSX2 (Homo sapiens, UniProt P35548 130-214, R199I)
ALX1 [6] = target: ALX1 (Homo sapiens, UniProt Q15699 118-204, L144V)
ALX1 [7] = target: ALX1 (Homo sapiens, UniProt Q15699 118-204, L144R)
MSX2 [8] = target: MSX2 (Homo sapiens, UniProt P35548 130-214)
MSX2 [9] = target: MSX2 (Homo sapiens, UniProt P35548 130-214, F161Y)
ALX1 [10] = target: ALX1 (Homo sapiens, UniProt Q15699 118-204)
HOXD13 [11] = target: HOXD13 (Homo sapiens, UniProt P35453 263-343, T313R)
HOXD13 [12] = target: HOXD13 (Homo sapiens, UniProt P35453 263-343)
HOXD13 [13] = target: HOXD13 (Homo sapiens, UniProt P35453 263-343, T313A)
Sequence of HOXD13 (Homo sapiens, UniProt P35453 263-343, T313A) (P35453 263-343 T313A): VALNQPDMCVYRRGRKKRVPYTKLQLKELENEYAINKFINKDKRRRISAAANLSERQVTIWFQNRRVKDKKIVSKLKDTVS

Sequence of ALX1 (Homo sapiens, UniProt Q15699 118-204, L144R) (Q15699 118-204 L144R): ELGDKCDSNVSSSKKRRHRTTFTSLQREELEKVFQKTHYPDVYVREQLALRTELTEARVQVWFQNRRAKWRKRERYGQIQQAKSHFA
Sequence of MSX2 (Homo sapiens, UniProt P35548 130-214, R199I) (P35548 130-214 R199I): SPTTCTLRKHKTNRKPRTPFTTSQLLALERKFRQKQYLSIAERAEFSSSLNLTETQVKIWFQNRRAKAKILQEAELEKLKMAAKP
Sequence of ALX1 (Homo sapiens, UniProt Q15699 118-204) (Q15699 118-204): as the sequence (Q15699 118-204 L144R) above, with R27L counted along it
Sequence of HOXD13 (Homo sapiens, UniProt P35453 263-343) (P35453 263-343): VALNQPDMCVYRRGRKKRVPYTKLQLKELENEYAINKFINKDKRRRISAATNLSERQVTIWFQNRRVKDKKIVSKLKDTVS
Sequence of HOXD13 (Homo sapiens, UniProt P35453 263-343, T313R) (P35453 263-343 T313R): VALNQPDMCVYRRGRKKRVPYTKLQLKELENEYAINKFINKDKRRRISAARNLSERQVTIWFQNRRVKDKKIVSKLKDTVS
Sequence of ALX1 (Homo sapiens, UniProt Q15699 118-204, L144V) (Q15699 118-204 L144V): as the sequence (Q15699 118-204 L144R) above, with R27V counted along it
Sequence of MSX2 (Homo sapiens, UniProt P35548 130-214, F161Y) (P35548 130-214 F161Y): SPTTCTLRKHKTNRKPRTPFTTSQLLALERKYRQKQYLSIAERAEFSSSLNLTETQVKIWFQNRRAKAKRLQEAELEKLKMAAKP
Sequence of MSX2 (Homo sapiens, UniProt P35548 130-214) (P35548 130-214): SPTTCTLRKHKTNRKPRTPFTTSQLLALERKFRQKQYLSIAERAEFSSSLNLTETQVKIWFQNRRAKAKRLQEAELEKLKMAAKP

Sequence | binding signal (NKX2-4 [1]) | binding signal (NKX2-4 [2]) | binding signal (NKX2-4 [3]) | binding signal (NKX2-4 [4]) | binding signal (MSX2 [5]) | binding signal (ALX1 [6]) | binding signal (ALX1 [7]) | binding signal (MSX2 [8]) | binding signal (MSX2 [9]) | binding signal (ALX1 [10]) | binding signal (HOXD13 [11]) | binding signal (HOXD13 [12]) | binding signal (HOXD13 [13])
CTGCGTCC | 9.76 upbm affinity estimate (log intensity, higher = more binding, comparable within an allelic series) | 9.72 upbm affinity estimate (log intensity, higher = more binding, comparable within an allelic series) | 9.74 upbm affinity estimate (log intensity, higher = more binding, comparable within an allelic series) | 9.78 upbm affinity estimate (log intensity, higher = more binding, comparable within an allelic series) |  |  |  |  |  |  |  |  | 
ACCCCTGG | 9.8 upbm affinity estimate (log intensity, higher = more binding, comparable within an allelic series) | 9.68 upbm affinity estimate (log intensity, higher = more binding, comparable within an allelic series) | 9.75 upbm affinity estimate (log intensity, higher = more binding, comparable within an allelic series) | 9.71 upbm affinity estimate (log intensity, higher = more binding, comparable within an allelic series) | 9.54 upbm affinity estimate (log intensity, higher = more binding, comparable within an allelic series) | 6.31 upbm affinity estimate (log intensity, higher = more binding, comparable within an allelic series) | 6.38 upbm affinity estimate (log intensity, higher = more binding, comparable within an allelic series) | 9.55 upbm affinity estimate (log intensity, higher = more binding, comparable within an allelic series) | 9.58 upbm affinity estimate (log intensity, higher = more binding, comparable within an allelic series) | 6.28 upbm affinity estimate (log intensity, higher = more binding, comparable within an allelic series) |  |  | 
CGCCGCAG | 9.48 upbm affinity estimate (log intensity, higher = more binding, comparable within an allelic series) | 9.2 upbm affinity estimate (log intensity, higher = more binding, comparable within an allelic series) | 9.51 upbm affinity estimate (log intensity, higher = more binding, comparable within an allelic series) | 9.58 upbm affinity estimate (log intensity, higher = more binding, comparable within an allelic series) |  |  |  |  |  |  | 9.57 upbm affinity estimate (log intensity, higher = more binding, comparable within an allelic series) | 9.58 upbm affinity estimate (log intensity, higher = more binding, comparable within an allelic series) | 9.63 upbm affinity estimate (log intensity, higher = more binding, comparable within an allelic series)
